From PubChem BioAssay
esBAF inh – inhibitors of esBAF chromatin remodeling in mouse ES cells; 350,000 compounds, 2% hits; reporter increase, % at 12.5 µM; Bmi1-luciferase knock-in reporter, 24 h; 100% = twice the neutral-well signal; in the data active = activation above about 40%; inconclusive = no clear call, values can overlap the other calls;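 also: a rise in the Bmi1 reporter signal indicates esBAF inhibition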
Statin myotox sup – suppressors of simvastatin-induced myotoxicity in C2C12 myotubes. ATP luminescence, 48 h; scaled: DMSO 0, geranylgeraniol control 100. rescue of ATP level, % at 7.49 µM. 330,000 compounds, 0.78% hits. AID 602340;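 active = mean ATP rescue above about 67%, or every replicate alone reaching that limit, limit read from the data, passing the limit was not always enough; inconclusive = no clear call, values can overlap the other calls; inactive = mean under the limit and some replicate under it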;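 also: myotubes were challenged with 10 µM simvastatin during compound exposure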
MITF act – activators of MITF-driven TRPM1 promoter activity in SK-MEL-5 cells | activation, % at 12.5 µM | 300,000 compounds, 0.75% hits | AID 588334 | SK-MEL-5 TRPM1-promoter luciferase, 24 h; % of positive control, neutral wells = 0;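 active = mean activation of at least 80% with every replicate also reaching 80%; inconclusive = mean reaches 80% but some replicate falls short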
TRPM1 prom inh – inhibitors of MITF-driven TRPM1 promoter in melanoma cells. SK-MEL-5 TRPM1 promoter luciferase, 24 h. inhibition, % at 12.5 µM. 330,000 compounds, 0.83% hits;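 active = mean inhibition across replicates of 60% or more, whatever share of single replicates reaches that level; inconclusive = some that reach 60%, reason not given; inactive = mean inhibition across replicates below 60%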
Wnt bcat act – Wnt/beta-catenin pathway activation; Wnt/beta-catenin reporter cell assay, activator, plate reader; activation, % at 9.35 µM; 300,000 compounds, 1.2% hits; in the data active = activation above about 30%, passing the limit was not always enough; inconclusive = no clear call, values can overlap the other calls
EBV LMP1 NFkB – inhibitors of Epstein-Barr LMP1-induced NF-kappaB reporter | LMP1-induced NF-kappaB luciferase reporter cells, luminescence | inhibition, % at 12.5 µM | 350,000 compounds, 0.69% hits; in the data active = inhibition above about 41%; inconclusive = no clear call, values can overlap the other calls
Ring1 derepress – confirmation of esBAF inhibitors: Ring1 de-repression in mouse ESCs; shares compounds with esBAF inh; mouse ESC E14, Ring1 mRNA RT-qPCR fold change; fold change at 33 µM; 550 tested, under 10 active; AID 743176;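 active = Ring1 gene expression raised more than 2-fold over untreated cells in both replicates at either tested dose; inconclusive = only one replicate above 2-fold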;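 also: Ring1 transcript normalised to actin housekeeping signal by TaqMan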
esBAF Fgf4 qPCR – represses Fgf4 in mouse ESCs, confirming esBAF inhibition | shares compounds with esBAF inh | mouse ESC E14, Fgf4 mRNA qPCR fold change; hits give low values | Fgf4 expression fold change at 33 µM | 550 compounds, 4% hits;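 active = Fgf4 expression under 0.8 fold of control in both repeat measurements at one or both tested doses; inconclusive = under 0.8 fold in just a single repeat measurement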;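 also: Fgf4 transcript normalised to actin in duplex TaqMan qPCR; cells exposed to compound for 24 h before lysis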
esBAF Bmi1 qPCR – esBAF inhibition confirmed by Bmi1 de-repression; mouse ESE14 ES cells, Bmi1 mRNA qPCR fold; hits give high values; 550 tested, under 10 active; shares compounds with esBAF inh; fold change at 33 µM;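 active = Bmi1 expression fold change above 6 at either tested concentration, seen in replicate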;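 also: higher fold means more Bmi1 de-repression and stronger esBAF inhibition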
A549 tox SP – kills or reduces viability of A549 cells; shares compounds with esBAF inh; A549 cytotoxicity, plate reader; cell viability change % (negative = cytotoxic), % at 25 µM, hits read low; 550 tested, under 10 active; call rule not given here
HepG2 cytotox SP – cytotoxicity in HepG2 cells; shares compounds with esBAF inh; plate reader; hits give low values; activity change, negative = inhibition, % at 25 µM; 550 compounds, 4% hits; in the data active = activity change below about -50%
HEK293 cytotox SP – kills or reduces viability of HEK293 cells. shares compounds with esBAF inh. HEK293 cytotoxicity, plate reader. activity change, negative = inhibition, % at 25 µM, hits read low. 550 compounds, 3% hits; in the data active = activity change below about -38%, passing the limit was not always enough
Hits are given with their value; . = inactive; ? = inconclusive; / = no result given. A selection: hits, their analogues and other compounds. The true share with any hit is near 4%.

SMILES	esBAF inh	Statin myotox sup	MITF act	TRPM1 prom inh	Wnt bcat act	EBV LMP1 NFkB	Ring1 derepress	esBAF Fgf4 qPCR	esBAF Bmi1 qPCR	A549 tox SP	HepG2 cytotox SP	HEK293 cytotox SP
Cc1ccnc(NC(=O)c2ccc(OCc3c(C)noc3C)cc2)c1	70.0	.	.	.	?	.	.	?	.	.	.	.
NC(=O)c1c(NC(=O)C2COc3ccccc3O2)sc2c1CCN(Cc1ccccc1)C2 (configuration not stated)	.	.	.	.	.	.	/	/	/	/	/	/
S=c1[nH]nc(SCc2ccccc2)c2[nH]cnc12	55.4	.	.	.	.	.	.	.	.	.	.	.
Oc1ccc(C[C@H]2CN([C@@H](Cc3ccccc3)CN3CCC[C@@H]3CN3C(=S)NC[C@@H]3Cc3ccccc3)C(=S)N2CC2CCCCC2)cc1	.	.	/	/	.	/	/	/	/	/	/	/
COCCN(C[C@@H]1[C@@H](c2ccccc2)[C@H](CO)N1C(C)=O)C(=O)c1ccccc1	.	.	/	/	/	/	/	/	/	/	/	/
COc1ccc(OC(=O)N2CCOCC2)cc1	.	.	.	.	.	.	/	/	/	/	/	/
COc1ccc2c(c1)nc(-c1cccc(Br)c1)c(=O)n2C(c1ccccn1)c1nc2ccccc2[nH]1 (configuration not stated)	72.4	.	/	/	.	/	.	.	.	.	.	.
O=C(Nc1ccc(F)cc1)N1CCCCN2[C@@H](CO)[C@H](c3ccc(-c4cccc(F)c4)cc3)[C@@H]2C1	.	.	/	/	/	/	/	/	/	/	/	/
COc1ccc2c(c1OC)C(=O)N1c3ccccc3SC21 (configuration not stated)	78.0	.	.	.	/	.	.	.	.	.	.	.
COc1ccc(-c2cc3ccccc3s2)cc1[C@H]1[C@H]2C=CC[C@@H](C)[C@@H]2C(=O)N1Cc1ccccc1	50	.	.	.	37	.	.	.	.	.	.	.
COc1ccc2c(=O)c(-c3ccc(OC)c(OC)c3)coc2c1	58	.	95	.	.	.	.	.	.	.	-60	.
CC(=O)c1cccc(NC(=O)c2cnn(-c3ccccc3)c2C)c1	.	.	?	.	.	.	/	/	/	/	/	/
Cn1cccc1C(=O)OCc1ccc(C(C)(C)C)cc1	84	.	/	.	.	.	.	?	.	.	.	.
CC(=O)Nc1ccc(CNc2nc3cc(-c4ccsc4)sc3c(=O)n2C)cc1	78.4	.	/	/	/	/	.	.	.	.	.	.
Cc1ccc(Nc2nc(-c3cccnc3)cs2)cc1Cl	62.7	.	/	.	.	.	.	0.74	.	.	.	.
CN(C)S(=O)(=O)c1ccc(C(=O)NCc2nnc(SCC(=O)N3CCCCCC3)o2)cc1	.	.	.	.	.	.	/	/	/	/	/	/
COc1cc(/C=C/c2ccccc2)cc(OC)c1	67.6	.	96.4	.	.	.	.	.	.	.	.	.
Cc1noc(C)c1NC(=O)Nc1ccc2c(c1)C(=O)N([C@H](C)CO)C[C@H](C)[C@@H](CN(C)Cc1ccncc1)O2	.	.	/	/	/	/	/	/	/	/	/	/
C(=Cc1cnnc2ccccc12)c1ccccc1	138	.	.	.	.	.	.	.	.	.	.	.
Cc1ccc(N2C(=O)c3ccccc3C2=O)cc1	/	/	.	.	.	.	/	/	/	/	/	/
COc1ccc(NC(=O)Nc2ccc3c(c2)C(=O)N([C@H](C)CO)C[C@H](C)[C@@H](CN(C)CC2CCCCC2)OCCCC[C@@H](C)O3)cc1	.	.	/	/	/	/	/	/	/	/	/	/
c1ccc(CCNc2ccc3c(c2)Cc2ccccc2-3)nc1	82	.	.	.	.	.	.	?	.	.	.	.
C=CCn1c(-c2ccc(N)cc2)nc2ccccc21	58.4	.	.	.	.	.	.	.	.	.	.	.
C[C@@H](CO)NC(=O)c1ccc2c3n(nc2c1)-c1ccccc1CO3	.	.	.	.	.	.	/	/	/	/	/	/
COc1ccc2c(=O)c3ccccc3oc2c1	58	.	104	.	.	.	.	.	.	.	.	.
